What all share (test): NCI-60 one-dose screen, 48 h (100 = growth as untreated, 0 = no growth, -100 = all killed)
Holding throughout (conditions): 10 µM unless noted

The subject of assay [1] is DU-145 prostate.
Assay [2] deals with K-562 leukemia.
Assay [3] has as its system MALME-3M melanoma.
Assay [4] relates to MDA-MB-231 breast.
For assay [5], the system named is RXF 393 renal.
Assay [6] deals with SF-268 CNS.
Assay [7] relates to SF-295 CNS.
Assay [8] has as its system SF-539 CNS.
Assay [9] deals with UACC-257 melanoma.
Assay [10] relates to M14 melanoma.
Assay [11] deals with HCT-15 colon.
For assay [12], the system named is HT29 colon.
Assay [13] concerns SNB-75 CNS.
Assay [14] concerns SNB-19 CNS.
Assay [15] relates to U251 CNS.
The subject of assay [16] is PC-3 prostate.
Assay [17] deals with SK-MEL-5 melanoma.
In assay [18] the test system is UACC-62 melanoma.
Assay [19] concerns SK-MEL-28 melanoma.
Assay [20] has as its system LOX IMVI melanoma.

This is part of a sample that, as a whole, favours compounds with a hit. Of some 83,000 tested, about 20% had one in any assay.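 Growth was measured after 48 h exposure to one concentration of compound in 96-well plates. Values under 10 count as active.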 A number with no mark means an inactive call. Active and inactive are the calls of the source.

As for `COc1ccc(/C=C(/C(=O)n2cnnn2)c2cc(OC)c(OC)c(OC)c2)cc1`, the growth was 25.1% in assay [1]; 15.3% in assay [2]; 62.5% in assay [3]; 36.7% in [4]; -4.36% (active) in [5]; 49% in assay [6]. In addition, the growth in assay [7] is -7.45% (active); in assay [8], -7.92% (active); in assay [9], 70.2%; in [10], -2.57% (active); in [11] it was 15.5%; in assay [12] it was 8.2% (active). Besides, the growth in assay [13] is 15.4%; in assay [14], 17.4%; in [15] it was 17.9%; in assay [16] it was 13.1%; in assay [17], 15.2%; in assay [18] it was 20.1%. Further, the growth in [19] was 43.8%.
In the case of `COc1ccc(-c2nc3c(N)c(CO)cnc3s2)cc1`, the growth in [1] was 86.6%; in assay [2], 97.2%; in [3], 101%; in [4], 94.4%; in assay [5], 74.7%; in [6], 76.2%. For the same molecule, the growth was 93.1% in [7]; 89.7% in [8]; 110% in [9]; 99.4% in assay [10]; 93.8% in assay [11]; 97.7% in assay [12]. Further, the growth in assay [13] was 82.9%; in assay [14] it was 97.2%; in [16], 91.8%; in assay [17], 82.7%; in assay [18], 92.7%; in assay [20], 81.9%. Besides, the growth in [19] is 98.5%.
Turning to `O=C(Cn1nnc2ccccc21)N/N=C/c1c[nH]c2ccccc12`, the growth in assay [1] was 81%; in assay [2], 15.2%; in assay [3], 61%; in [4], 52%; in assay [5] it was 66.5%; in assay [6] it was 57.5%. The growth is 44.3% in assay [7]; 51.9% in assay [8]; 65.3% in assay [9]; 19.7% in assay [10]; 33.3% in assay [11]; 13.1% in assay [12]. Besides, the growth in assay [13] was 33.5%; in [14] it was 41.3%; in assay [16], 61.7%; in assay [17], 28.4%; in assay [18], 23%; in assay [20], 46.1%. In assay [19], the growth was 72.5%.
`O=S(=O)(Oc1ccc(Br)cc1)c1ccc(Cl)cc1`: the growth in assay [1] was 93.8%; in [2], 108%; in assay [3], 85.5%; in assay [4] it was 117%; in assay [5] it was 114%; in assay [6] it was 99.2%. For the same molecule, the growth in assay [7] is 94.6%; in assay [8], 110%; in assay [9], 118%; in [10] it was 94.3%; in assay [11], 97.6%; in assay [12] it was 99%. Also, the growth in assay [13] is 121%; in [14], 103%; in [15], 106%; in assay [16], 91.7%; in assay [17], 101%; in [18], 98.6%. Also, the growth in assay [19] was 103%.
On to `CC(C)=CCNc1ncnc2c1ncn2C1OC(CO)C(O)C1O` (configuration not stated), for which the growth in [1] was -89.4% [1 mM] (active); in [2], 7.4% [1 mM] (active); in assay [3] it was 32.4% [1 mM]; in assay [4], -54.7% [1 mM] (active); in assay [5] it was -71.2% [1 mM] (active); in assay [6] it was 4.72% [1 mM] (active). In addition, the growth is -24.2% [1 mM] (active) in assay [7]; -41.8% [1 mM] (active) in [8]; 92.7% [1 mM] in assay [9]; 26.9% [1 mM] in [10]; -49.7% [1 mM] (active) in assay [11]; -5.71% [1 mM] (active) in [12]. For the same molecule, the growth in assay [13] is -32.6% [1 mM] (active); in assay [14], 13.5% [1 mM]; in assay [16] it was -25.8% [1 mM] (active); in [17] it was 49.4% [1 mM]; in assay [18] it was 27.5% [1 mM]; in assay [20], -96.7% [1 mM] (active). Also, in assay [19], the growth was 79.5% [1 mM].
Regarding `O=C(Cc1cccc(OC(F)(F)F)c1)Nc1ccc(CCCCc2nnc(NC(=O)Cc3ccccn3)s2)nn1`, the growth in [1] was 86.9%; in assay [2], 45.7%; in assay [3], 82.8%; in assay [4], 84.6%; in assay [5], 52.1%; in [6], 78.7%. For the same molecule, the growth in assay [7] was 60.6%; in assay [8], 81.9%; in [9], 92.9%; in assay [10] it was 50.8%; in assay [11] it was 89.6%; in assay [12] it was 76.6%. Besides, the growth in [13] is 78.6%; in [14], 84.9%; in assay [15] it was 82.3%; in [16] it was 17.5%; in [17], 62.2%; in assay [18], 63.5%. The growth in assay [19] was 93.8%.
As to `CC(C)(C)n1cc(-c2ccnc(NCCNS(=O)(=O)c3ccc(O)cc3)c2)c(-c2cccc(O)c2)n1`, the growth in assay [1] was 106%; in assay [2], 56.1%; in assay [3] it was 96.9%; in [4], 111%; in [5] it was 108%; in assay [6], 94.4%. For the same molecule, the growth in [7] is 101%; in [8], 95.3%; in [9], 99.1%; in assay [10], 110%; in assay [11] it was 107%; in assay [12], 76.9%. For the same molecule, the growth was 74.4% in assay [13]; 98.5% in assay [14]; 101% in assay [16]; 79.7% in assay [17]; 101% in assay [18]; 106% in [20]. Also, in [19], the growth was 98.9%.
`CN1CCN(CC(=O)Nc2ccc3ncnc(Nc4ccc(Oc5cccc(C(F)(F)F)c5)c(Cl)c4)c3c2)CC1`: the growth in [1] was 23.9%; in assay [2], -27.3% (active); in [3], -77.1% (active); in assay [4] it was -58.1% (active); in assay [5] it was -78.6% (active); in assay [6], 11.3%. In addition, the growth in assay [7] was -44.7% (active); in assay [8] it was -84.5% (active); in [9], -56.1% (active); in assay [10], -86.5% (active); in [11], -12.2% (active); in assay [12], -19.2% (active). For the same molecule, the growth is 68.8% in assay [13]; 28.5% in assay [14]; 42.9% in assay [16]; -58% (active) in [17]; -28.8% (active) in [18]; -94.6% (active) in [20]. In addition, in assay [19], the growth was -89% (active).

The record behind these values is PubChem BioAssay (NCI).
